Assay results published in PubChem BioAssay AID652126 (The Scripps Research Institute Molecular Screening Center, 2013).
Among all 370,000 compounds or so, about 3,700 (1%) were called active.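 The calls were made as follows: active = activation above the mean over all tested compounds plus 3 SD (cut at about 0.9% in these data); inactive = the rest.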 For the sample, actives were picked, then their nearest neighbours and some compounds at random.

Test system: Nuclear hormone receptor DAF-12 (Strongyloides stercoralis)
Test: S. stercoralis DAF-12 nuclear receptor activators, primary screen, cell-based, luminescence, HEK293, GRIP1 co-expression, lit1-tk-luc (AID 652126);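 also: 0% = DMSO-only wells and 100% = 3 µM delta7-dafachronic acid wells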
Details: HEK293 ssDAF-12/GRIP1 lit1-tk-luc reporter, at 6.8 µM, hits give high values, % of 3 µM dafachronic acid response

activation, inactive:
COc1ccc(C(=O)CC(=O)c2ccc(C)cc2)c(O)c1 -1.3%, COC(=O)c1ccc(NC(=S)Nc2cccc(C)n2)cc1 -0.35%, CCCCNC(=O)C[C@H]1C[C@@]2(C(=O)OC)C(=C[C@H](COCc3ccccc3)O[C@@H]2C)N(Cc2ccc(Cl)cc2Cl)C1=O -1.35%, COc1ccccc1C(=O)N/C(=C/c1ccc2c(c1)OCO2)C(=O)Nc1cccc(C(=O)O)c1 -0.63%, Cc1ccc(-c2nc3c(C)cc(Br)cn3c2Cc2ccccc2)cc1 -0.47%, COC(=O)C1CN(CC(C)C)CCS(=O)(=O)N1Cc1ccc(F)cc1 (stereo not drawn) -1.13%, Cc1ccc(NC(=O)C2CCCN2C(=O)OCc2ccccc2)cc1C (stereo not drawn) -0.56%, C=CCN1[C@H](CC(C)C)COc2cccc(N3CCCC3)c2S1(=O)=O -1.93%, O=C(CN(C(=O)CCC(=O)Nc1nccs1)c1ccc(F)cc1)NCc1ccc2c(c1)OCO2 -0.97%, Cc1ccc(-n2c(SCC(=O)Nc3ccc(S(=O)(=O)Nc4nccs4)cc3)nnc2-c2ccccn2)cc1 -0.88%, O=C1Nc2ccccc2C1=NN=Cc1ccco1 0.04%, COc1ccc(C(=O)Nc2ccc(-n3nncc3C(C)(C)C)cc2)cc1 -1.68%, CC(NCc1ccco1)C(=O)N1CCCCC1 (stereo not drawn) -1.35%, COc1cccc(N(C)C(=O)[C@@H](C)[C@@H](O)c2ccc3ccccc3c2)c1 -1.07%, Nn1c(SCC(=O)Nc2ccc(S(N)(=O)=O)cc2)nnc1-c1n[nH]c2c1CCC2 -0.68%, Cc1nn(-c2ccccc2)c2c1C(c1cccc([N+](=O)[O-])c1)N(c1ccccc1)C(=O)N2 (stereo not drawn) -2.08%, COC(=O)C[C@H]1CC[C@H]2[C@H](COc3ccc(NC(=O)C4CC4)cc3C(=O)N2C)O1 -1.49%, COc1ccc(/C=C(/NC(=O)c2ccco2)C(=O)Nc2ccc(C(C)=O)cc2)cc1 -1.1%, O=S(=O)(Nc1ccc2nc(-c3ccco3)[nH]c2c1)c1ccccc1 -0.88%, CCc1nonc1NC(=O)c1oc2ccc(Cl)cc2c1C -0.87%, CCCCN1CCN(C(=O)c2ccc3c(c2)NC(=O)C(C)(C)O3)CC1 -1.34%, CC(C)(C)c1ccc(CSc2nnc(-c3cccs3)o2)cc1 -0.67%, Cc1ccccc1OCc1nnc(SCC(=O)N2c3ccccc3Sc3ccc(Cl)cc32)o1 -1.28%, Cc1ccccc1CN1CCCCC(NC(=O)c2cccc(C#N)c2)C1=O (stereo not drawn) -1.04%, COCC(=O)N1CCc2ccc(NC(=O)c3ccccc3Cl)cc2C1 -1.31%, CC(=O)C1(C(=O)Nc2nccs2)CC(c2ccccc2C(F)(F)F)=NO1 (stereo not drawn) -1.38%, COc1c(N2CCN(C(=S)Nc3ccccc3F)C(C)C2)c(F)cc2c(=O)c(C(=O)O)cn(C3CC3)c12 (stereo not drawn) -0.28%, Cc1ccc(-n2c(SCC(=O)Nc3ccc(S(=O)(=O)Nc4nccs4)cc3)nnc2-c2ccncc2)cc1 -1.76%, CN(C)c1cc(N)c2ccccc2n1 (tested in a mixture with another compound) -0.25%, CCn1c(SCC(C)=O)nc2sc3c(c2c1=O)CCCC3 -2.16%, COC(=O)c1ccccc1-n1cc(COC(=O)NCCc2ccccc2)nn1 -1.12%, CC(CNC(=O)c1ccc(N)cc1)NC(=O)c1ccc(N)cc1 (stereo not drawn) -1.71%, O=C(CN1C(=O)CCS(=O)(=O)c2ccccc21)NCc1ccc(F)cc1 -1.14%, COc1ccc(C2c3[nH]c4ccccc4c3CCN2CCCn2cccn2)cc1C (stereo not drawn) 0.43%, CC(=O)OC12CCCN(C1)/C(=C/c1ccncc1)C2 (stereo not drawn) -1.9%, O=C(CSc1nc2ccccc2n1Cc1ccccc1)NNC(=S)Nc1ccccc1 -1.45%, COc1ccc(Cc2nc3ccc(C(=O)NCC4CCOCC4)cc3o2)cc1OC -0.41%, Cc1ccc(NC(=O)c2cc(C)nn2-c2ccccc2)c(C)c1 -1.78%, O=C(O)C1C2C=CC(O2)C1C(=O)Nc1ccccn1 (stereo not drawn) -1.12%, Cc1cccc2c1N(CCOc1ccccc1)C(=O)C2=O -1.52%, CN(C)c1ccc(NC(=O)NC2CCCCN(Cc3ccc(Cl)cc3)C2=O)cc1 (stereo not drawn) -1.57%, FC(F)(F)c1ccccc1Cc1c(-c2ccccc2)nc2c3ccccc3ccn12 -0.19%, Cn1c(NCc2cccnc2)nc2cc(-c3ccc(F)cc3)sc2c1=O -1.06%, COc1ccc(-n2c(SCC(=O)NC3CCCC3)nnc2-c2ccncc2)cc1 -0.71%, CC1(C)N=C(N)NC(Nc2ccc(Cl)cc2)=N1 -1.4%, O=C(Nc1ccc(Cl)cc1)Nc1ccc(Oc2cccnc2)nc1 -1.82%, Cc1ccc(-n2c(SCC(=O)Nc3cccc4ccccc34)nnc2-c2ccccn2)cc1 -1.66%, CC(=O)c1cc(-c2ccc3ccccc3c2)c(=O)n2c1CCC2 -1.47%, COc1ccccc1CNC(=O)C1CCN(c2nc3ccccc3o2)CC1 -1.15%, CCOC(=O)C1CCN(C(=O)C(C)(C)NC(=O)Nc2ccc(F)c(F)c2)CC1 -1.1%, COc1ccccc1OCc1nnc(SCC(N)=O)n1-c1ccccc1 -1.54%, COc1cccc(N2CCN(CC(=O)N(C)Cc3ccc(F)cc3)CC2)c1 -1.79%, Cc1cc(NC(=O)CSCC(=O)NC(C)c2ccccc2)no1 (stereo not drawn) -1.09%, O=c1onc(-c2cccs2)n1Cc1ccccc1 -1.05%, O=C(C1CCN(S(=O)(=O)c2ccccc2)CC1)N1CCN(C2CCCCC2)CC1 -1.32%, Cc1nnsc1C(=O)Nc1cccc(Cl)c1C -1.69%, CCOC(=O)[C@]12CCCCC/C=C\1N(Cc1ccc(OC)cc1)C(=O)[C@H]2CC(=O)NCc1ccc(C)o1 -1.69%, C=CCN1C(=O)[C@H](CC(=O)N2CCN(C(=O)OCC)CC2)[C@@]2(C(=O)OCC)CCCC=C12 -0.45%, Cc1ccnc(-n2sc3ccccc3c2=O)n1 0.16%, CCC(=O)N1CCC(C(N)=O)(N2CCCCC2)CC1 -1.29%, CCSC1=C(C#N)C(=O)n2c1cc1c2CCCC1 -0.32%, O=S1(=O)c2c(cccc2N2CC[C@H](O)C2)O[C@@H]2CCN1C2 -0.61%, Cc1cc(NC(=O)CSCc2ccccc2C)no1 -1.6%, O=C(C1CCN(C2CCN(Cc3cccc4c3OCO4)CC2)CC1)N1CCOCC1 -0.29%, O=C1Nc2ccccc2OC1CC(=O)N1CCCCCCC1 (stereo not drawn) -0.55%, Cn1ncc2c(NNC(=O)Cc3cccc4ccccc34)ncnc21 -1.61%, Cc1ccc(NC(=O)C2(N3CCC3=O)CCCCC2)cc1 -0.98%, O=C(CSc1nnc(-c2ccccc2)n1Cc1ccco1)Nc1ccccc1-c1ccccc1 -1.67%, O=C1CC[C@@H](COc2ccc3[nH]cc(-c4ccccc4)c3c2-c2ccccc2)N1 -0.33%, CCOc1ccc2c(c1)C(c1ccc(C)cc1)=NNC(c1ccc(C)cc1)=N2 -0.66%, COc1ccc(-c2cc(-c3nnc(SCC(=O)Nc4cccc5ccccc45)n3N)[nH]n2)cc1 -1.73%, CC(C)C(=O)Nc1c(C(=O)c2ccc(F)cc2)oc2ccccc12 -0.79%, CCOc1ccc(N(CC(=O)Nc2c(C)n(C)n(-c3ccccc3)c2=O)S(=O)(=O)c2ccc(Cl)s2)cc1 -0.93%

activation, active:
CCOc1ccc(NC(=O)c2ccc(NC(=O)COC(=O)c3ccc(NC(=O)CC#N)cc3)cc2)cc1 0.93%, CCc1ccc(NC(=O)N2CCc3ccccc3C2)cc1 1.53%, O=C(CN1CCCc2ccccc21)NCc1ccc(F)cc1 1.32%, COc1cccc(C(=O)OCc2cc(=O)oc3c(C)c(C)ccc23)c1OC 1.06%, Brc1ccccc1C1N=C(c2ccccc2)NO1 (stereo not drawn) 1.18%, COC(=O)C1CCN(C(=O)c2cc(=O)[nH]c3ccccc23)CC1 1.33%, O=C(Nc1ccccc1F)c1ccc2c(c1)OCO2 1.22%, Cc1ccc(NC(=O)c2csc3c2CCCC3)cc1 1.46%, N/C(=N\OC(=O)Nc1ccccc1)c1ccno1 5.22%, CCCN(c1ccc(C)cc1)c1nc(=O)c2cccnc2s1 1.12%, Brc1ccc(-c2noc(-c3ccccc3)n2)o1 1.12%, CCC(=O)Nc1ccc2nn(-c3ccc(F)cc3)nc2c1 1.14%, Cc1ccc(SCCSc2ncccn2)cc1 0.96%, CN(C)/C=C1/C(=O)Nc2ccccc21 1.06%, COc1ccc(NCCc2ccccn2)cc1 1.17%, Cc1cnc(NC(=O)c2ccc(Cl)nc2)s1 1.34%, COc1cccc(-c2nc3cc(C)ccc3o2)c1 2.34%, COc1cc(/C=N/Nc2nc3ccccc3s2)ccc1O 2.25%, Cc1ccc2cc(/C=N/Nc3ccc(C(=O)O)cc3)c(Cl)nc2c1 0.95%, O=C(Nc1ccc2sc3ccccc3c(=O)c2c1)c1ccccc1Cl 1.16%
